From PubChem BioAssay AID1159580 (chemical genetic matrix, 2015)
In all, about 5,500 compounds went through this assay and about 2,000 (36%) were called active. Not shown: some 18% with an inconclusive outcome. Rule as the data show it: active = normalized growth mostly below about 0.91 (no sharp cut-off); inconclusive = no clear call, values can overlap the other calls; inactive = mostly above about 0.92. The list shows a part of the results.

Assay: chemical genetic growth profiling, strain panel (AID 1159580);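 also: tested at 20 µM; growth read once vehicle control cultures reached saturation at 30 °C; 1 = growth at the plate median or of vehicle wells; lower values mean less growth of the strain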
Conditions: growth OD

Measured: normalized growth

NC(=O)NCCCC(N)C(=O)O (configuration not stated)
inactive: S. cerevisiae deletion strains, locus YJR075W, strain HOC1, active compounds read low 1.03 | S. cerevisiae deletion strains, locus YKL009W, strain mrt4, active compounds read low 0.984 | S. cerevisiae deletion strains, locus YKL068W, active compounds read low 0.999 | S. cerevisiae deletion strains, locus YKL085W, strain MDH1 (second series), active compounds read low 1 | S. cerevisiae deletion strains, locus YKL085W, strain MDH1, active compounds read low 1 | S. cerevisiae deletion strains, locus YKL160W, strain elf1, active compounds read low 0.979 | S. cerevisiae deletion strains, locus YKL190W, strain CNB1, active compounds read low 1.02 | S. cerevisiae deletion strains, locus YKR001C, strain vps1, active compounds read low 1 | S. cerevisiae deletion strains, locus YKR026C, strain gcn3, active compounds read low 1 | S. cerevisiae deletion strains, locus YKR091W, strain srl3, active compounds read low 0.997 | S. cerevisiae deletion strains, locus YLL001W, strain dnm1, active compounds read low 1 | S. cerevisiae deletion strains, locus YLL026W, active compounds read low 1.01 | S. cerevisiae deletion strains, locus YLL041C, strain sdh2, active compounds read low 0.987 | S. cerevisiae deletion strains, locus YLR027C, strain aat2, active compounds read low 0.996 | S. cerevisiae deletion strains, locus YLR039C, strain RIC1, active compounds read low 1.03 | S. cerevisiae deletion strains, locus YLR058C, strain SHM2, active compounds read low 1.02 | S. cerevisiae deletion strains, locus YLR102C, strain apc9, active compounds read low 0.997 | S. cerevisiae deletion strains, locus YLR113W, strain HOG1, active compounds read low 1.02 | S. cerevisiae deletion strains, locus YLR221C, strain rsa3, active compounds read low 0.971 | S. cerevisiae deletion strains, locus YLR258W, strain gsy2, active compounds read low 1.03 | S. cerevisiae deletion strains, locus YLR262C, strain YPT6 (second series), active compounds read low 1 | S. cerevisiae deletion strains, locus YLR262C, strain YPT6, active compounds read low 1.04 | S. cerevisiae deletion strains, locus YLR268W, strain sec22, active compounds read low 0.989 | S. cerevisiae deletion strains, locus YLR320W, strain mms22, active compounds read low 1.03 | S. cerevisiae deletion strains, locus YLR330W, strain CHS5, active compounds read low 1.01 | S. cerevisiae deletion strains, locus YLR342W, strain FKS1 (second series), active compounds read low 1.01 | S. cerevisiae deletion strains, locus YLR342W, strain FKS1, active compounds read low 1.01 | S. cerevisiae deletion strains, locus YLR357W, strain rsc2, active compounds read low 1.01 | S. cerevisiae deletion strains, locus YLR370C, strain arc18, active compounds read low 0.987 | S. cerevisiae deletion strains, locus YLR371W, strain rom2, active compounds read low 0.995 | S. cerevisiae deletion strains, locus YLR384C, strain iki3, active compounds read low 1 | S. cerevisiae deletion strains, locus YLR418C, strain cdc73, active compounds read low 0.989 | S. cerevisiae deletion strains, locus YML016C, strain PPZ1, active compounds read low 1.02 | S. cerevisiae deletion strains, locus YML032C, strain rad52, active compounds read low 0.999 | S. cerevisiae deletion strains, locus YML120C, strain ndi1, active compounds read low 0.962 | S. cerevisiae deletion strains, locus YML124C, strain tub3, active compounds read low 0.989 | S. cerevisiae deletion strains, locus YMR058W, strain fet3, active compounds read low 0.983 | S. cerevisiae deletion strains, locus YMR078C, strain ctf18, active compounds read low 0.992 | S. cerevisiae deletion strains, locus YMR125W, strain sto1, active compounds read low 1.01 | S. cerevisiae deletion strains, locus YMR129W, active compounds read low 0.991 | S. cerevisiae deletion strains, locus YMR205C, strain PFK2, active compounds read low 1.05 | S. cerevisiae deletion strains, locus YMR223W, strain ubp8, active compounds read low 0.998 | S. cerevisiae deletion strains, locus YMR231W, strain pep5, active compounds read low 1.01 | S. cerevisiae deletion strains, locus YMR263W, strain SAP30, active compounds read low 1.02 | S. cerevisiae deletion strains, locus YMR307W, strain GAS1, active compounds read low 1.02 | S. cerevisiae deletion strains, locus YNL067W, strain RPL9B, active compounds read low 1.04 | S. cerevisiae deletion strains, locus YNL071W, strain lat1, active compounds read low 0.999 | S. cerevisiae deletion strains, locus YNL128W, strain TEP1, active compounds read low 1.04 | S. cerevisiae deletion strains, locus YNL153C, strain GIM3, active compounds read low 1.02 | S. cerevisiae deletion strains, locus YNL183C, strain NPR1, active compounds read low 0.963 | S. cerevisiae deletion strains, locus YNL209W, strain ssb2, active compounds read low 1 | S. cerevisiae deletion strains, locus YNL233W, strain BNI4, active compounds read low 1.02 | S. cerevisiae deletion strains, locus YNL248C, strain rpa49, active compounds read low 0.941 | S. cerevisiae deletion strains, locus YNL250W, strain rad50, active compounds read low 1 | S. cerevisiae deletion strains, locus YNL271C, strain bni1, active compounds read low 0.992 | S. cerevisiae deletion strains, locus YNL298W, strain CLA4, active compounds read low 1.01 | S. cerevisiae deletion strains, locus YNL307C, strain MCK1, active compounds read low 0.981 | S. cerevisiae deletion strains, locus YNL322C, strain KRE1 (second series), active compounds read low 0.988 | S. cerevisiae deletion strains, locus YNL322C, strain KRE1, active compounds read low 1.02 | S. cerevisiae deletion strains, locus YNR049C, strain mso1, active compounds read low 1 | S. cerevisiae deletion strains, locus YNR052C, strain pop2, active compounds read low 1 | S. cerevisiae deletion strains, locus YOL006C, strain TOP1, active compounds read low 1.04 | S. cerevisiae deletion strains, locus YOL012C, strain htz1 1.42 | S. cerevisiae deletion strains, locus YOL147C, strain pex11, active compounds read low 0.994 | S. cerevisiae deletion strains, locus YOR001W, strain rrp6, active compounds read low 0.958 | S. cerevisiae deletion strains, locus YOR061W, strain CKA2, active compounds read low 1.03 | S. cerevisiae deletion strains, locus YOR069W, strain VPS5, active compounds read low 1.01 | S. cerevisiae deletion strains, locus YOR070C, strain gyp1, active compounds read low 0.999 | S. cerevisiae deletion strains, locus YOR080W, strain dia2, active compounds read low 1.01 | S. cerevisiae deletion strains, locus YOR083W, strain WHI5, active compounds read low 0.958 | S. cerevisiae deletion strains, locus YOR106W, strain vam3, active compounds read low 0.978 | S. cerevisiae deletion strains, locus YOR136W, strain idh2, active compounds read low 0.988 | S. cerevisiae deletion strains, locus YOR144C, strain elg1, active compounds read low 0.993 | S. cerevisiae deletion strains, locus YOR184W, strain ser1, active compounds read low 0.99 | S. cerevisiae deletion strains, locus YOR231W, strain MKK1, active compounds read low 0.991 | S. cerevisiae deletion strains, locus YOR265W, strain rbl2, active compounds read low 0.998 | S. cerevisiae deletion strains, locus YOR270C, strain vph1, active compounds read low 0.964 | S. cerevisiae deletion strains, locus YOR290C, strain snf2, active compounds read low 1 | S. cerevisiae deletion strains, locus YOR316C, strain cot1, active compounds read low 0.996 | S. cerevisiae deletion strains, locus YPL051W, strain arl3, active compounds read low 0.981 | S. cerevisiae deletion strains, locus YPL055C, strain LGE1, active compounds read low 1.07 | S. cerevisiae deletion strains, locus YPL078C, strain atp4, active compounds read low 0.949 | S. cerevisiae deletion strains, locus YPL106C, strain sse1, active compounds read low 1.03 | S. cerevisiae deletion strains, locus YPL240C, strain hsp82, active compounds read low 0.988 | S. cerevisiae deletion strains, locus YPL241C, strain CIN2, active compounds read low 1.01 | S. cerevisiae deletion strains, locus YPL256C, strain CLN2, active compounds read low 0.988 | S. cerevisiae deletion strains, locus YPR119W, strain clb2, active compounds read low 0.995 | S. cerevisiae deletion strains, locus YPR141C, strain kar3, active compounds read low 1 | S. cerevisiae deletion strains, locus YPR163C, strain tif3, active compounds read low 0.989 | S. cerevisiae deletion strains, locus YPR167C, strain met16, active compounds read low 0.995 | S. cerevisiae deletion strains, strain wtn01, active compounds read low 0.986 | S. cerevisiae strains, strain wild type, active compounds read low 1.01
